Measurements published in the supplement of paper PMC3334620.
In all, about 33,000 sequences were measured (“E-score (-0.5 to 0.5)”: median about -0.032, highest 2% from about 0.36 on). Only a selection was taken, and the highest values are over-represented in it overall.

What follows are sequences tested against T1, Sko1 (UniProt Q02100) (assay: PBM E-score (8-mer binding enrichment) (E-score (-0.5 to 0.5)); higher = stronger / more preferred TF binding). Conditions: protein concentration: 200 nM; construct: GST-full length.
T1 sequence: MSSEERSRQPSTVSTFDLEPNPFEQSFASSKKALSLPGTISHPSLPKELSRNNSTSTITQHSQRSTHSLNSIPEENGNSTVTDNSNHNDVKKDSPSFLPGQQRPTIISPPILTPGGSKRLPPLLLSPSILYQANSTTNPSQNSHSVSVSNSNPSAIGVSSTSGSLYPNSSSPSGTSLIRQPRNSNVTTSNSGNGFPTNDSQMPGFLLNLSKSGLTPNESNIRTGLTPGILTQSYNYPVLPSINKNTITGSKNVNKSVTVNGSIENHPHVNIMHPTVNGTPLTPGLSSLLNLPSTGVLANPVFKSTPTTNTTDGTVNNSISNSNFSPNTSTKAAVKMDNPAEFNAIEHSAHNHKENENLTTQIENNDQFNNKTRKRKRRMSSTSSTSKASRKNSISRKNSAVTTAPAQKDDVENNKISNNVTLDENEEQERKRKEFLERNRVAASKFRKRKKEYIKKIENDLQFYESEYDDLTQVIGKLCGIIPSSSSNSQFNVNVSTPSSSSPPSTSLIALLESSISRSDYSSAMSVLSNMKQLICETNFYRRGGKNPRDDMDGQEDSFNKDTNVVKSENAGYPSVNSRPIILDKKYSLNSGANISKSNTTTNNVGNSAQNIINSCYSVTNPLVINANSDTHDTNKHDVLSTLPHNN
Method: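 Universal 'all 10-mer' protein binding microarrays (Agilent AMADID 015681) probed with GST-tagged S. cerevisiae TFs (full-length or DBD) made by in vitro transcription/translation (PURExpress), about 100-200 nM. Bound TF was detected with fluorescent anti-GST. Each ungapped 8-mer (which stands for itself and its reverse complement) is scored by the PBM enrichment score (E-score), a modified Wilcoxon-Mann-Whitney statistic from -0.5 to +0.5, computed with the Universal PBM Analysis Suite. Scale: above 0.35 generally sequence-specific binding.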

Row | Sequence | PBM E-score
1 | CCGCTGAG | -0.29
2 | AACTCACC | -0.0504
3 | GTTCGTAA | 0.355
4 | GAGCTACC | -0.212
5 | CGGACGCA | -0.121
6 | CCTCGTCG | -0.233
7 | GTATTGCA | 0.0688
8 | ATCATAAA | 0.175
9 | ATGATTCC | 0.169
10 | GAGCTCCA | -0.129
11 | ATCACTGG | 0.0306
12 | CGTCCGAC | -0.0238
13 | AGATACGA | 0.208
14 | TACGGCTA | -0.0295
15 | ACCGGGTG | -0.224
16 | AGCGAAGC | -0.0755
17 | AAAACGCC | 0.0157
18 | TCATTTCA | 0.181
19 | ACGTGACG | 0.462
20 | AGCCGCAG | -0.223
21 | AACTAATT | 0.182
22 | CATCCCTA | -0.124
23 | ACGTCACA | 0.481
24 | TCACAAGA | -0.00762
25 | ATCATGAC | 0.407

Row | Sequence | PBM E-score
26 | AACCACGC | 0.111
27 | AATGACGG | 0.388
28 | GGCGTGCA | -0.0639
29 | GCGACGTA | 0.413
30 | AGACAGTA | 0.0897
31 | GGGACAAA | -0.0851
32 | CCGTAACC | -0.0904
33 | AATCCCGA | 0.105
34 | AAGTATGG | 0.023
35 | AATCGTCC | 0.0937
36 | AGTGACGA | 0.419
37 | CGGGGCGC | -0.313
38 | ATACGACG | 0.234
39 | TAACATCA | 0.367
40 | AGATGACC | -0.0804
41 | AGCCGGAG | 0.0107
42 | GCGCCATA | 0.0343
43 | TGTTGCAA | 0.131
44 | AAGTAACG | 0.0665
45 | GGACGTTA | 0.251
46 | AAGTGTAT | 0.0856
47 | CGTCATCC | 0.475
48 | AAATACGT | 0.463
49 | CCGTCGTA | 0.11
50 | TGACGCAA | 0.483

Row | Sequence | PBM E-score
51 | CACGTAGA | 0.39
52 | ACTCTCAA | -0.00162
53 | ACCACGAC | 0.128
54 | AGTCGTAA | 0.231
55 | AATGCGTA | 0.39
56 | ATCATTAA | 0.239
57 | CGTAACAC | 0.374
58 | CAATGCCG | -0.128
59 | CCCACGGA | -0.0825
60 | ATCCACCG | -0.0573
61 | AGACATAA | 0.0234
62 | ATCAGATC | -0.0621
63 | AGGTGATG | 0.087
64 | CCTCGTCA | 0.381
65 | CATGACAA | -0.00914
66 | AATCATAC | 0.253
67 | ATCTGTAG | -0.0704
68 | AACTGACT | -0.0679
69 | GAGCCCTC | -0.351
70 | CATTGACG | 0.412
71 | AAACCTAG | -0.0586
72 | GACCTGGC | -0.297
73 | AGACGTGG | 0.203
74 | CAGCGTCA | 0.269
75 | AACGACGG | 0.0454

Row | Sequence | PBM E-score
76 | AAACGCAA | 0.335
77 | GCCTCAGA | -0.148
78 | CGCATCAG | -0.0566
79 | CCGTCATA | 0.368
80 | CGATCGCG | 0.0985
81 | CGGTCATA | 0.0986
82 | AGCCGAAT | -0.104
83 | GTGTCGTA | 0.312
84 | CCGCAACG | 0.0186
85 | GCGTAACA | 0.317
86 | ACGTCGTG | 0.361
87 | AGATTGCG | 0.188
88 | CACTATCG | -0.0728
89 | CTATGTCA | 0.338
90 | GAGATCCC | -0.171
91 | CTACGCAA | 0.414
92 | AATTACTA | 0.195
93 | GGCTTGTA | -0.158
94 | CCACGCAA | 0.308
95 | GCGTATGA | 0.337
96 | ACTCGTCA | 0.404
97 | ACGTTTCG | 0.347
98 | AAAGCTTA | 0.141
99 | GGAAATAC | 0.148
100 | AGTAATCA | 0.0126

Row | Sequence | PBM E-score
101 | GGGCCAGA | -0.278
102 | ATGACGAA | 0.488
103 | GACGAATA | 0.297
104 | GGTACGAA | 0.19
105 | AGCCCTAT | -0.331
106 | CCGCGGGA | -0.201
107 | CCCCAGCA | -0.157
108 | CGTAAGAG | 0.376
109 | CGGACGTA | 0.353
110 | GGGGTAGA | -0.0788
111 | ACAGAGCA | -0.0386
112 | ATCGGTGC | 0.105
113 | AACGTTAG | 0.176
114 | ACGTAACA | 0.464
115 | CCACTCGC | -0.25
116 | TAGTGGAA | -0.149
117 | AATCACGA | 0.0581
118 | GAAACGAA | 0.115
119 | ATACGAAA | 0.346
120 | ACACGTGC | 0.346
121 | TATTACAA | 0.221
122 | CGATTACG | 0.448
123 | GTTCGTTA | 0.107
124 | GCGTACAC | 0.213
125 | GCGCAATA | 0.0795

Row | Sequence | PBM E-score
126 | ACACGTAG | 0.433
127 | ATAATGAC | 0.378
128 | GTAACCTA | 0.192
129 | AGTATTAA | 0.261
130 | CGCGTACA | 0.209
131 | CACATACG | 0.276
132 | GTCGTATA | 0.269
133 | ACGTCACC | 0.489
134 | CGTCAAAA | 0.36
135 | GGGGAGTA | -0.124
136 | CTGGCGTA | 0.138
137 | CGACGTGC | 0.22
138 | CCGTGACA | -0.14
139 | ACGTGCCA | 0.396
140 | ATAAATAC | 0.23
141 | AATTACGC | 0.44
142 | CCGTACGC | 0.0653
143 | ACGCCGTC | 0.192
144 | AACACGGC | -0.255
145 | AAAGGCCA | -0.118
146 | ACGTAGAT | 0.452
147 | GCGTCAGA | 0.364
148 | CCCTGGAC | -0.188
149 | ATGTTCTA | 0.0474
150 | GAACGTGA | 0.175

Row | Sequence | PBM E-score
151 | CAGGACCC | -0.221
152 | CTAATTTA | 0.261
153 | ATTACAAA | 0.234
154 | CCGTGCGC | -0.067
155 | ATACGTAA | 0.491
156 | AAGCTACG | 0.251
157 | CACCAGCA | 0.0552
158 | GTTTTGTA | 0.262
159 | CGGACTGC | -0.0639
160 | CTCTTTCA | -0.0826
161 | ACACGGAG | -0.13
162 | AGAACGGG | -0.124
163 | ATCACATA | 0.3
164 | GTGATGTA | 0.397
165 | CTACGTCC | 0.298
166 | TCGTCAGA | 0.307
167 | ATTCATCG | -0.0686
168 | AGCACGTA | 0.406
169 | AGACGTTG | 0.111
170 | CCTAATCC | -0.11
171 | AGAGACGA | 0.0256
172 | ATGCCCGG | -0.334
173 | CCCGTAAC | -0.105
